# Laboratory results published in PubChem BioAssay (EPA / NIEHS).
# Records with an inconclusive call do not appear. Active and inactive are the calls of the source. The calls were made as follows: active = hit-call score of the fitted dose curve at least 0.9, where 1 is the maximum; inconclusive = response in the unintended direction; inactive = score below 0.9.
# Assays:
# [1] = ACEA_AR_agonist_AUC_viability: ACEA Biosciences xCELLigence Real-Time Cell Analysis on Androgen Receptor Agonism for Viability (AID 2283775);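 as to AC50: viability read 80 hours after compound addition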
# In short: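 Real-time impedance tracking of 22Rv1 growth, readings every 5 min for 5 h then hourly; area-under-curve viability endpoint at 80 hours, relative to DMSO. Compounds at eight concentrations, 1:4 steps, top 100 uM, n = 2.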
# [2] = ACEA_AR_antagonist_AUC_viability: ACEA Biosciences xCELLigence Real-Time Cell Analysis on Androgen Receptor Antagonism for Viability (AID 2283776);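 also: 22Rv1 human prostate cancer cells growing on impedance electrode plates; hits lower the growth signal relative to DMSO meaning cytotoxicity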
# In short: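 22Rv1 prostate cells, continuous dosing up to 100 uM final (0.5% DMSO max), duplicate plates. Growth measured by impedance; AUC at 80 h, loss of signal vs DMSO.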
# [3] = system: zebrafish Androgen Receptor (AR), gene 100005148; experiment: ATG_zfAR_XSP1: Attagene TRANS-FACTORIAL Multi-Species (XSP1) HepG2 Assay for zebrafish Androgen Receptor (AR) (AID 2283771)
# In short: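 HepG2 cells were transiently transfected with a zebrafish AR-GAL4 reporter system and partially stimulated with 3 nM 6-alpha-fluorotestosterone. Reporter mRNA was measured after 24 h dosing by RT-PCR with capillary electrophoresis, and gain-of-signal was fitted relative to DMSO.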
# [4] = biological target: zebrafish Estrogen Receptor (ESR1), esr1 (gene 259252) (UniProt P57717); experiment: ATG_zfER1_XSP1: Attagene TRANS-FACTORIAL Multi-Species (XSP1) HepG2 Assay for zebrafish Estrogen Receptor (ESR1) (AID 2283772)
# In short: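 Exogenous chimeric receptor-GAL4 activity is measured in transiently transfected human HepG2 liver cells after 24 h compound exposure. Reporter transcripts are detected by RT-PCR and fluorescent capillary electrophoresis, analysed for signal gain relative to DMSO.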
# [5] = system: zebrafish Estrogen Receptor (ESR2B), gene 317733; experiment: ATG_zfER2b_XSP1: Attagene TRANS-FACTORIAL Multi-Species (XSP1) HepG2 Assay for zebrafish Estrogen Receptor (ESR2B) (AID 2283773)
# In short: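 HepG2 cells transiently transfected with GAL4-UAS reporter units for chimeric zebrafish ER2b-Gal4, with 3 nM 6-alpha-fluorotestosterone present; reporter mRNA measured 24 h after dosing by RT-PCR and capillary electrophoresis, gain versus DMSO.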
# [6] = system: frog Estrogen Receptor (ESR2), gene 100174814; experiment: ATG_frER2_XSP1: Attagene TRANS-FACTORIAL Multi-Species (XSP1) HepG2 Assay for frog Estrogen Receptor (ESR2) (AID 2283774)
# In short: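 HepG2 cells transiently transfected with GAL4-UAS reporter units expressing chimeric frog ER-Gal4; 3 nM 6-alpha-fluorotestosterone present. After 24 h dosing, reporter mRNA quantified by RT-PCR and capillary electrophoresis; gain-of-signal fitted relative to DMSO.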
# [7] = biological target: chicken Estrogen Receptor (ESR1), ESR1 (gene 396099) (UniProt P06212); experiment: ATG_chERa_XSP1: Attagene TRANS-FACTORIAL Multi-Species (XSP1) HepG2 Assay for chicken Estrogen Receptor (ESR1) (AID 2283779)
# In short: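 HepG2 cells transiently transfected with GAL4-UAS reporter units for chimeric chicken ERα-Gal4, dosed 24 h with 3 nM 6-alpha-fluorotestosterone present. Reporter mRNA by RT-PCR and capillary electrophoresis; gain-of-signal fit versus DMSO.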
# [8] = system: frog Estrogen Receptor (ESR1), gene 398734; experiment: ATG_frER1_XSP1: Attagene TRANS-FACTORIAL Multi-Species (XSP1) HepG2 Assay for frog Estrogen Receptor (ESR1) (AID 2283777)
# In short: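 HepG2 cells transiently transfected with frog ER–GAL4 chimera and GAL4-UAS reporter, with 3 nM 6-alpha-fluorotestosterone present; 24 h dosing, reporter mRNA quantified by RT-PCR and capillary electrophoresis, gain of signal versus DMSO.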
# [9] = system: zebrafish Estrogen Receptor (ESR2A), gene 317734; experiment: ATG_zfER2a_XSP1: Attagene TRANS-FACTORIAL Multi-Species (XSP1) HepG2 Assay for zebrafish Estrogen Receptor (ESR2A) (AID 2283778)
# In short: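 HepG2 cells transiently transfected with GAL4-UAS reporter units driven by a zebrafish ESR2A–Gal4 chimera; 24 h compound exposure with 3 nM 6-alpha-fluorotestosterone present. Reporter mRNA measured by RT-PCR with fluorescent capillary electrophoresis, fitted positive versus DMSO.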
# [10] = system: chicken Androgen Receptor (AR), gene 422165; experiment: ATG_chAR_XSP1: Attagene TRANS-FACTORIAL Multi-Species (XSP1) HepG2 Assay for chicken Androgen Receptor (AR) (AID 2283768)
# Experimental: ATG_XSP1_multi-species_TRANS is a cell-based, multiplexed assay created by modifying the existing Attagene TRANS-FACTORIAL system to include a panel of nuclear receptors from some or all the following species: human (Homo sapiens), mouse (Mus musculus), frog (Xenopus laevis), zebrafish (Danio rerio), chicken (Gallus gallus), and turtle (Chrysemys picta). The ECOTOX-FACTORIAL format uses HepG2, a human liver cell line, with measurements taken at 24 hours after chemical dosing in a 24-well plate. Xsp1 included 3 nM 6-alpha-fluorotestosterone to partially stimulate the androgen receptor.ATG_chAR_XSP1 is one of 29 assay components measured or calculated from the ATG_XSP1_multi-species_TRANS assay. It is designed to make measurements of mRNA induction, a form of inducible reporter, as detected with fluorescence intensity signals by Reverse transcription polymerase chain reaction (RT-PCR) and Capillary electrophoresis technology.The assay endpoint ATG_chAR_XSP1 was analyzed in the positive analysis fitting direction relative to DMSO as the negative control and baseline of activity. […] Furthermore, this assay endpoint can be referred to as a primary readout, because this assay has produced multiple assay endpoints where this one serves a reporter gene function. […]
# zebrafish Estrogen Receptor (ESR1), esr1 (gene 259252), sequence (P57717 whole entry, looked up, the tested form may be a part): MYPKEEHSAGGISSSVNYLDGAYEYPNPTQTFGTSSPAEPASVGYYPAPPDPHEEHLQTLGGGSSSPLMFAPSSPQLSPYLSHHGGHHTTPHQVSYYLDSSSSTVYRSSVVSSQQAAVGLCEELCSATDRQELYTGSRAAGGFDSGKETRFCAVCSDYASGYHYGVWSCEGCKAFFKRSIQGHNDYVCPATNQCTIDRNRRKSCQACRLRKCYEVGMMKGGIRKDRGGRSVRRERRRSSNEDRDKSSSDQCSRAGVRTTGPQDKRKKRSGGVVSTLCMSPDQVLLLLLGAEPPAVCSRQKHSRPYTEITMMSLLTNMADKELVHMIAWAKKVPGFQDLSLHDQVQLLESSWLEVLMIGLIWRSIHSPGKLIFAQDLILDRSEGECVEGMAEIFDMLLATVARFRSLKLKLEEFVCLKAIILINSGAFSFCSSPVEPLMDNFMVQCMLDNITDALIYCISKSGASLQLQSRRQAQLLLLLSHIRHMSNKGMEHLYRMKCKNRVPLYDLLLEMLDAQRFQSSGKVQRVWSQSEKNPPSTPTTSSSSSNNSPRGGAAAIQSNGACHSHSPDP
# chicken Estrogen Receptor (ESR1), ESR1 (gene 396099), sequence (P06212 whole entry, looked up, the tested form may be a part): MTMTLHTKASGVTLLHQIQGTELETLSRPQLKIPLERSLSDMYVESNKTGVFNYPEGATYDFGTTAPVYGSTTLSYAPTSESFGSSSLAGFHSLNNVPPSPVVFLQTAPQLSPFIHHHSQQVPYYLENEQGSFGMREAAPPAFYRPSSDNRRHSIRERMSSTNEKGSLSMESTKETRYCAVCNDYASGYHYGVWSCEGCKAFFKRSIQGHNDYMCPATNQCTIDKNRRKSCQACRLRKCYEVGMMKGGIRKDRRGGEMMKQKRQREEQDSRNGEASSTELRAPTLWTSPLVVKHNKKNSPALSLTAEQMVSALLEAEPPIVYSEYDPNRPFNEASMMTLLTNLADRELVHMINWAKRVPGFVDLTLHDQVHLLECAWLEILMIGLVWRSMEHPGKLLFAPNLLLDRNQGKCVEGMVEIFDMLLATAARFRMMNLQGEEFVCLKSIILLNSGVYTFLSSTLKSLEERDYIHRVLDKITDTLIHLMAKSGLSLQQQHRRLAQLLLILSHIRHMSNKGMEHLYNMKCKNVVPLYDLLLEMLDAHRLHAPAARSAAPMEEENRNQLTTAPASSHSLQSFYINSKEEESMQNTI
compound,measurement,setting,value
CCC(=O)Nc1ccc(Cl)c(Cl)c1,outcome,[1],inactive
same,AC50,[2],20.7 µM (active)
CCCCSP(=O)(SCCCC)SCCCC,AC50,[1],78.1 µM (active)
same,AC50,[2],67.1 µM (active)
CCCCOC(=O)[C@@H](C)Oc1ccc(Oc2ccc(C#N)cc2F)cc1,AC50,[1],27.6 µM (active)
same,AC50,[2],62.3 µM (active)
CCCOCC(=Nc1ccc(Cl)cc1C(F)(F)F)n1ccnc1,outcome,[3],inactive
same,outcome,[4],inactive
same,outcome,[5],inactive
same,AC50,[6],2.94 µM (active)
same,AC50,[1],22.7 µM (active)
same,AC50,[2],6 µM (active)
same,outcome,[7],inactive
CCC(CC)Nc1c([N+](=O)[O-])cc(C)c(C)c1[N+](=O)[O-],AC50,[1],64.5 µM (active)
same,AC50,[2],50 µM (active)
CC(C)N(C(=O)SCC(Cl)=C(Cl)Cl)C(C)C,AC50,[1],89.9 µM (active)
same,AC50,[2],81 µM (active)
CCCCN(CC)c1c([N+](=O)[O-])cc(C(F)(F)F)cc1[N+](=O)[O-],AC50,[1],60.9 µM (active)
same,AC50,[2],43.8 µM (active)
CNc1cnn(-c2cccc(C(F)(F)F)c2)c(=O)c1Cl,outcome,[1],inactive
same,outcome,[2],inactive
CCOP(=S)(OCC)Oc1ccc([N+](=O)[O-])cc1,outcome,[1],inactive
same,outcome,[2],inactive
C#CCC1=C(C)C(OC(=O)C2C(C=C(C)C)C2(C)C)CC1=O (configuration not stated),AC50,[5],25.3 µM (active)
same,AC50,[6],23.4 µM (active)
same,AC50,[1],67.2 µM (active)
same,AC50,[2],49.8 µM (active)
CCOP(=S)(OCC)Oc1ccc2c(C)c(Cl)c(=O)oc2c1,AC50,[5],44.6 µM (active)
same,AC50,[6],34.6 µM (active)
same,outcome,[1],inactive
same,AC50,[2],31 µM (active)
same,outcome,[8],inactive
same,outcome,[9],inactive
same,outcome,[7],inactive
C[Si](Cn1cncn1)(c1ccc(F)cc1)c1ccc(F)cc1,AC50,[1],60.4 µM (active)
same,AC50,[2],50 µM (active)
Cc1ccn2nc(S(=O)(=O)Nc3c(F)cccc3F)nc2n1,outcome,[1],inactive
same,outcome,[2],inactive
CNC(=O)ON=C(SC)C(=O)N(C)C,outcome,[1],inactive
same,outcome,[2],inactive
C#CC(C)(C)NC(=O)c1cc(Cl)cc(Cl)c1,AC50,[10],26.4 µM (active)
same,outcome,[4],inactive
same,AC50,[5],52.6 µM (active)
same,AC50,[6],56.3 µM (active)
same,outcome,[1],inactive
same,AC50,[2],26.4 µM (active)
same,outcome,[8],inactive
same,outcome,[9],inactive
same,AC50,[7],50 µM (active)
COc1ccc(C(=CC(=O)N2CCOCC2)c2ccc(Cl)cc2)cc1OC,outcome,[1],inactive
same,AC50,[2],15.2 µM (active)
CCCCOC(=O)c1ccccc1C(=O)O,outcome,[1],inactive
same,outcome,[2],inactive
CCCSP(=O)(OCC)SCCC,outcome,[1],inactive
same,AC50,[2],28.8 µM (active)
CCCSP(=O)(OCC)Oc1ccc(Br)cc1Cl (configuration not stated),outcome,[1],inactive
same,outcome,[2],inactive
CC(C1CC1)C(O)(Cn1cncn1)c1ccc(Cl)cc1 (configuration not stated),AC50,[1],49.8 µM (active)
same,AC50,[2],49.8 µM (active)
CCCOc1nn(C(=O)NS(=O)(=O)c2ccccc2C(=O)OC)c(=O)n1C,outcome,[1],inactive
same,outcome,[2],inactive
CCC(=NOC/C=C/Cl)C1=C(O)CC(C2CCOCC2)CC1=O (configuration not stated),outcome,[1],inactive
FC(F)C(F)(F)OCC(Cn1cncn1)c1ccc(Cl)cc1Cl (configuration not stated),AC50,[1],66.4 µM (active)
same,AC50,[2],60.5 µM (active)
Cc1cc(C2CC2)nc(Nc2ccccc2)n1,AC50,[1],75.6 µM (active)
same,AC50,[2],64.2 µM (active)
COP(=O)(NC(C)=O)SC (configuration not stated),outcome,[1],inactive
same,outcome,[2],inactive
CCc1cccc(C)c1N(C(=O)CCl)C(C)COC (configuration not stated),outcome,[3],inactive
same,outcome,[4],inactive
same,AC50,[5],35.8 µM (active)
same,AC50,[6],48.9 µM (active)
same,outcome,[1],inactive
same,outcome,[2],inactive
same,AC50,[8],3.42 µM (active)
same,outcome,[9],inactive
same,AC50,[7],9.46 µM (active)
